# “And” between values parts separate entries of the source, which are not always exact repeats. Equal entries are not always repeated. Inconclusive results are not listed. More than one record can exist for a structure, and the calls need not agree. The source made the active and inactive calls. The calls were made as follows, unless noted: active = hit-call score of the fitted dose curve at least 0.9, where 1 is the maximum; inactive = score below 0.9.
# Assays:
# [1] = target: Nuclear respiratory factor 1 (Homo sapiens) (UniProt Q16656); assay: ATG_NRF1_CIS: Attagene CIS-FACTORIAL HepG2 Assay for human Nuclear Respiratory Factor 1 (NRF1) Orphan Gene (AID 2282987); conditions: HepG2 NRF1 cis-element reporter, Attagene multiplex; actives raise or lower the signal
# Chain of Nuclear respiratory factor 1 (Homo sapiens) (Q16656 whole entry, looked up, the tested form may be a part): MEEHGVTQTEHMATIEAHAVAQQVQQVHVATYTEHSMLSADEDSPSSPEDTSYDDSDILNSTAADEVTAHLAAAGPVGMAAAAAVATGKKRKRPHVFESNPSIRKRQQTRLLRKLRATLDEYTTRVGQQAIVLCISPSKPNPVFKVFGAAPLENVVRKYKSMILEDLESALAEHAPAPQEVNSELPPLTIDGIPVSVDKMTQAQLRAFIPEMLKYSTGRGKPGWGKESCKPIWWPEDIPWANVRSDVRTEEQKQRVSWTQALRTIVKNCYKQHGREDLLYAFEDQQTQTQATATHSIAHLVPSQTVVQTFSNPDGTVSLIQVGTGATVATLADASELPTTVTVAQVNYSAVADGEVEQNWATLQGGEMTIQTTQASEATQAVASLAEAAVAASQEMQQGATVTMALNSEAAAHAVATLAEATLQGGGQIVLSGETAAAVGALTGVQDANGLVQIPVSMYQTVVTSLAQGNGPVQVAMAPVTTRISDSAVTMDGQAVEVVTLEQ
# Summary of the method: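 Cells (HepG2, transient MRTU transfection) are exposed to compound for 24 h, then RNA isolated and reporter mRNA amplified and fluorescently labelled. Fragments are separated by capillary electrophoresis; signal change is fitted bidirectionally relative to DMSO.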
# [2] = ATG_NFI_CIS: Attagene CIS-FACTORIAL HepG2 Assay for human Nuclear Factor I (NFI) (AID 2282989); conditions: HepG2 cis-regulatory reporter, NFI response element transcription; actives raise or lower the signal
# Summary of the method: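 Transient MRTU transfection of HepG2 → 24 h chemical dosing → total RNA, oligo(dT) RT → PCR, 6-FAM primer extension, HpaI cut → capillary electrophoresis. Endpoint fitted bidirectionally relative to DMSO.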
# [3] = target: Myc proto-oncogene protein (Homo sapiens) (UniProt P01106); assay: ATG_Myc_CIS: Attagene CIS-FACTORIAL HepG2 Assay for human Myelocytomatosis (Myc) Proto-Oncogene Transcription Factor (AID 2282990); conditions: HepG2, Attagene cis-reporter transcription factor activity; actives raise or lower the signal
# Chain of Myc proto-oncogene protein (Homo sapiens) (P01106 whole entry, looked up): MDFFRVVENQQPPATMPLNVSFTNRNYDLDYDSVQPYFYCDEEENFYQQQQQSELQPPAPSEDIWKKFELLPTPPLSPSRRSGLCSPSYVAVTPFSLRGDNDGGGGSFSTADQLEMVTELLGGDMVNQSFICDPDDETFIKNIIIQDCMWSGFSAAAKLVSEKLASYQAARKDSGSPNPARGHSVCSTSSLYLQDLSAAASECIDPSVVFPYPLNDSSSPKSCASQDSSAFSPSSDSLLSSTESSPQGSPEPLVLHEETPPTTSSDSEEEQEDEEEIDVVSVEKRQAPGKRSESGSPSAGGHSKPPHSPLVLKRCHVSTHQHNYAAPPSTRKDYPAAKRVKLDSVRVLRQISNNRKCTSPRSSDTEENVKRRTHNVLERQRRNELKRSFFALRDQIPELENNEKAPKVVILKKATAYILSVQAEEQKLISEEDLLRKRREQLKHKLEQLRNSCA
# Summary of the method: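 HepG2, transient MRTU transfection (cis promoters, endogenous TFs); 24 h dosing; TriZol RNA → oligo(dT) RT → PCR → 6-FAM primer extension → HpaI cut → CE. Bidirectional fit vs DMSO.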
# [4] = ATG_NF_kB_CIS: Attagene CIS-FACTORIAL HepG2 Assay for human Nuclear Factor Kappa B (NF-kB) (AID 2282991); conditions: HepG2 Attagene cis-factorial NF-kB reporter mRNA; actives raise or lower the signal
# Summary of the method: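 Measures mRNA induction of an NF-kB-responsive cis-element reporter in HepG2 cells transfected with multiple reporter units, sampled 24 h post-dosing; quantified by fluorescence after RT-PCR and capillary electrophoresis, fitted for activation or inhibition against DMSO.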
# [5] = ATG_Oct_MLP_CIS: Attagene CIS-FACTORIAL HepG2 Assay for human Octamer-Binding Transcription Factor (Oct) (AID 2282993); conditions: HepG2 Attagene cis-factorial Oct reporter, mRNA; actives raise or lower the signal
# Summary of the method: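 Transient MRTU transfection of HepG2 → 24 h compound treatment → RNA isolation, reverse transcription, PCR → 6-FAM primer extension, HpaI digest → capillary electrophoresis. Activity fitted both directions against DMSO.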
# [6] = target: Cellular tumor antigen p53 (Homo sapiens) (UniProt P04637); assay: ATG_p53_CIS: Attagene CIS-FACTORIAL HepG2 Assay for human p53 Transcription Factor (AID 2282994); conditions: HepG2 p53 cis-element reporter, Attagene mRNA; actives raise or lower the signal
# Chain of Cellular tumor antigen p53 (Homo sapiens) (P04637 whole entry, looked up, the tested form may be a part): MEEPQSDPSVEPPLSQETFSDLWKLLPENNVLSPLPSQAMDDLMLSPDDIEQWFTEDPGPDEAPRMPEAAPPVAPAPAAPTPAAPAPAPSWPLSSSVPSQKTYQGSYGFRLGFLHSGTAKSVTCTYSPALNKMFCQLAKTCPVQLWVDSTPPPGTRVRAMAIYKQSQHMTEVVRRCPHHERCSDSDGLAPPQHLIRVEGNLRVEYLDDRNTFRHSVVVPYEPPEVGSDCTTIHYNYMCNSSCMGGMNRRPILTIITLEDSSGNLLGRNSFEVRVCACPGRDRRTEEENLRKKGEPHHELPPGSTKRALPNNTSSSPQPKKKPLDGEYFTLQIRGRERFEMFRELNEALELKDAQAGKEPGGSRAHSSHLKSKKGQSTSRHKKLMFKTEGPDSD
# Summary of the method: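 In HepG2 cells, reporter transcription units under cis-regulatory promoters were transiently introduced. Following 24 h treatment, RNA was processed to labelled, digested cDNA fragments read by capillary electrophoresis; fitting was bidirectional versus DMSO.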
# [7] = BSK_3C_TissueFactor: BioMAP Diversity Plus: 3C Assay for Tissue Factor Biomarker Activity (AID 2282997); conditions: BioMAP 3C HUVEC, tissue factor biomarker readout; actives raise or lower the signal
# Summary of the method: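 HUVEC, 3C system, 24 h post-dose; Tissue Factor by ELISA; bidirectional fit vs DMSO baseline.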
# [8] = BSK_3C_uPAR: BioMAP Diversity Plus: 3C Assay for Urokinase-type plasminogen activator receptor (uPAR) Biomarker Activity (AID 2282998); conditions: BioMAP 3C HUVEC, uPAR biomarker ELISA; actives raise or lower the signal
# Summary of the method: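 ELISA readout of uPAR on human vascular endothelium (umbilical vein primary cells), taken 24 h after chemical dosing. Increases and decreases are both fitted relative to DMSO vehicle.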
# [9] = BSK_3C_VCAM1: BioMAP Diversity Plus: 3C Assay for Vascular cell adhesion molecule 1 (VCAM1) Biomarker Activity (AID 2282999); conditions: BioMAP 3C HUVEC, VCAM1 ELISA, cytokine-stimulated; actives raise or lower the signal
# Summary of the method: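 Activity fitted in both directions relative to DMSO, with ELISA measurement of the surface marker on primary HUVEC (3C) at 24 h post-treatment; parallel SRB staining (0.1% SRB, TCA-fixed, 560 nm) flagged overt cytotoxicity.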
# [10] = BSK_4H_Eotaxin3: BioMAP Diversity Plus: 4H Assay for Eotaxin 3 Biomarker Activity (AID 2283000); conditions: primary human endothelial cells (HUVEC); actives raise or lower the signal;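 as to outcome: CCL26 protein level quantified by ELISA in parallel with SRB cytotoxicity check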
# Summary of the method: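 Readout is Eotaxin-3 (CCL26) level by ELISA in primary human umbilical vein endothelial cells harvested 24 h after chemical exposure; activity fitted in both directions against DMSO control.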
# [11] = target: human Peroxisome Proliferator-activated Receptor alpha (PPARa), PPARA (gene 5465) (UniProt Q07869); assay: ATG_PPARa_TRANS: Attagene TRANS-FACTORIAL HepG2 Assay for human Peroxisome Proliferator-activated Receptor alpha (PPARa) (AID 2283001; active = hit-call score of the fitted dose curve at least 0.9, where 1 is the maximum)
# Chain of human Peroxisome Proliferator-activated Receptor alpha (PPARa), PPARA (gene 5465) (Q07869 whole entry, looked up, the tested form may be a part): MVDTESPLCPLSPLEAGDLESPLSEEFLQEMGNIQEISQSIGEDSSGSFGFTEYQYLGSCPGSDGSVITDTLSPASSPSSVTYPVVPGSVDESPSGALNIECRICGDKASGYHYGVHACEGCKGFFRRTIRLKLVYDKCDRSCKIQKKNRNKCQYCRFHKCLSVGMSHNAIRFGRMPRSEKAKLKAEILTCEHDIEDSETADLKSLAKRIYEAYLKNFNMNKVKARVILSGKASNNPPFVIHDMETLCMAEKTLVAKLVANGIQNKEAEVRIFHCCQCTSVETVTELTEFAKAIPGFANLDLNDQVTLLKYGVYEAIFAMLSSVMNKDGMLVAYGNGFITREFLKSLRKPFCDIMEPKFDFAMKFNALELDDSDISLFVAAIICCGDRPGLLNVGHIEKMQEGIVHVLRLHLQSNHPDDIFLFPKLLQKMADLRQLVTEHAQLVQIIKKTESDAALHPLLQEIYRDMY
# Summary of the method: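 Transfected HepG2 cells treated with test chemical for 24 h. RNA isolated, reverse-transcribed with oligo(dT), PCR-amplified, FAM-labelled and HpaI-digested. Fragments sized by capillary electrophoresis; gain-of-signal fit relative to DMSO.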
# [12] = target: human Peroxisome Proliferator-activated Receptor delta (PPARd), PPARD (gene 5467) (UniProt Q03181); assay: ATG_PPARd_TRANS: Attagene TRANS-FACTORIAL HepG2 Assay for human Peroxisome Proliferator-activated Receptor delta (PPARd) (AID 2283002; active = hit-call score of the fitted dose curve at least 0.9, where 1 is the maximum)
# Chain of human Peroxisome Proliferator-activated Receptor delta (PPARd), PPARD (gene 5467) (Q03181 whole entry, looked up, the tested form may be a part): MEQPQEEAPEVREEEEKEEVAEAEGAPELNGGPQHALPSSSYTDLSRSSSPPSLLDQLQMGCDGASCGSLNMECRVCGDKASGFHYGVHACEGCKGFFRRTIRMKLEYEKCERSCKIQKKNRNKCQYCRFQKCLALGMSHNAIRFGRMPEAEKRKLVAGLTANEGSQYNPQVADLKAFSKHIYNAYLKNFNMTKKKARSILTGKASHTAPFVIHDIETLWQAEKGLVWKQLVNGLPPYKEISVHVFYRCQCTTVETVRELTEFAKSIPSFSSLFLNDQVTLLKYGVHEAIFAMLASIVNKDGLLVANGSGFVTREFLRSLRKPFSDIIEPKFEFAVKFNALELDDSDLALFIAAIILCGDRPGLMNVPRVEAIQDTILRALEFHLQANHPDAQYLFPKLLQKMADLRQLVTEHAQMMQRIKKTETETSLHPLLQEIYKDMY
# Summary of the method: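 Transient HepG2 transfection (multiple GAL4-UAS RTUs, chimeric receptor-Gal4); 24 h dosing; total RNA → oligo(dT) RT → PCR → 6-FAM primer extension → HpaI cut → CE. Positive direction vs DMSO.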
# [13] = read-out: Intercellular Adhesion Molecule 1 (ICAM1), ICAM1 (gene 3383); assay: BSK_3C_ICAM1: BioMAP Diversity Plus: 3C Assay for Intercellular Adhesion Molecule 1 (ICAM1) Biomarker Activity (AID 2283003); conditions: primary human endothelial cells (HUVEC); actives raise or lower the signal
# Summary of the method: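 ELISA read-out of ICAM-1; HUVEC (primary human), 3C system, 24 h post-dosing; bidirectional fit vs DMSO baseline.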
# [14] = target: human Retinoic Acid Receptor beta (RARb), RARB (gene 5915) (UniProt P10826); assay: ATG_RARb_TRANS: Attagene TRANS-FACTORIAL HepG2 Assay for human Retinoic Acid Receptor beta (AID 2283004; active = hit-call score of the fitted dose curve at least 0.9, where 1 is the maximum)
# Chain of human Retinoic Acid Receptor beta (RARb), RARB (gene 5915) (P10826 whole entry, looked up, the tested form may be a part): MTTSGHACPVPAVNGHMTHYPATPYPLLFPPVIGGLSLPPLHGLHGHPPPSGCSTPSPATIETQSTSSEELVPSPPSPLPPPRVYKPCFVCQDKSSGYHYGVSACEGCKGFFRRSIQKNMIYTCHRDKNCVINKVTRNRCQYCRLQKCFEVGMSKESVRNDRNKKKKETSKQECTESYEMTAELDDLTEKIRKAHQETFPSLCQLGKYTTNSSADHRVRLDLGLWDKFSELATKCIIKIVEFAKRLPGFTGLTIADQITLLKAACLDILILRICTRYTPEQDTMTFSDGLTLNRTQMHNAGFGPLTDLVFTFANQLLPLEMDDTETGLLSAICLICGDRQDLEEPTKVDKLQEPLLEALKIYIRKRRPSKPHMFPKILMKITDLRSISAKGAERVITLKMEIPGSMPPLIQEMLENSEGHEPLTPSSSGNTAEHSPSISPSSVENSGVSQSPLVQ
# Summary of the method: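 Readout is reporter mRNA induction: RNA reverse-transcribed, PCR-amplified, FAM-labelled, HpaI-cut and resolved by capillary electrophoresis. Transiently transfected HepG2 cells carrying exogenous NR–Gal4 chimeras were dosed for 24 h; activity fitted upward relative to DMSO.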
# [15] = target: Retinoic acid receptor alpha (Homo sapiens) (UniProt P10276); assay: ATG_RARa_TRANS: Attagene TRANS-FACTORIAL HepG2 Assay for human Retinoic Acid Receptor alpha (RARa) (AID 2283005; active = hit-call score of the fitted dose curve at least 0.9, where 1 is the maximum)
# Chain of Retinoic acid receptor alpha (Homo sapiens) (P10276 whole entry, looked up, the tested form may be a part): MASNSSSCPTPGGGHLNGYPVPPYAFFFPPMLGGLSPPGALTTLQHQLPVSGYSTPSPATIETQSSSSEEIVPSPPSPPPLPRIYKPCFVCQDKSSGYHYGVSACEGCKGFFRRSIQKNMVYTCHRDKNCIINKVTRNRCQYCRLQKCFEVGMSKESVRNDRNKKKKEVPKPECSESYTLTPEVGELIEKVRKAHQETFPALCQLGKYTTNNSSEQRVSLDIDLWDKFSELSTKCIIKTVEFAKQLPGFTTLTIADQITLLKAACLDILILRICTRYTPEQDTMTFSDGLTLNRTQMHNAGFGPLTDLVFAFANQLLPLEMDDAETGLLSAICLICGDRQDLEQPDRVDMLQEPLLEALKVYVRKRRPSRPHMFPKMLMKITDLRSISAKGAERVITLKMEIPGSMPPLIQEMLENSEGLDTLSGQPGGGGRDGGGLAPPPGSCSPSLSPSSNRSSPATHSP
# Summary of the method: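 Reporter transcripts, measured by RT-PCR with fluorescent labeling and capillary electrophoresis after 24 h dosing, reflect activity of an exogenous human RARa–GAL4 fusion in transiently transfected HepG2. Fitted for increase relative to DMSO.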
# [16] = BSK_3C_Proliferation: Cell Proliferation Assessment in the BioMAP Diversity Plus: 3C Assay (AID 2283006); conditions: primary human endothelial cells (HUVEC);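 as to AC50: potency may reflect either rise or fall in cell number versus DMSO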
# Summary of the method: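 HUVEC, sub-confluent; 48 h chemical exposure; 10% TCA fix, 0.1% SRB stain, A560 total protein. Gain or loss of signal fitted both directions vs DMSO control.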
# [17] = target: Peroxisome proliferator-activated receptor gamma (Homo sapiens) (UniProt P37231); assay: ATG_PPARg_TRANS: Attagene TRANS-FACTORIAL HepG2 Assay for human Peroxisome Proliferator-activated Receptor-gamma (PPARg) (AID 2283007; active = hit-call score of the fitted dose curve at least 0.9, where 1 is the maximum)
# Chain of Peroxisome proliferator-activated receptor gamma (Homo sapiens) (P37231 whole entry, looked up, the tested form may be a part): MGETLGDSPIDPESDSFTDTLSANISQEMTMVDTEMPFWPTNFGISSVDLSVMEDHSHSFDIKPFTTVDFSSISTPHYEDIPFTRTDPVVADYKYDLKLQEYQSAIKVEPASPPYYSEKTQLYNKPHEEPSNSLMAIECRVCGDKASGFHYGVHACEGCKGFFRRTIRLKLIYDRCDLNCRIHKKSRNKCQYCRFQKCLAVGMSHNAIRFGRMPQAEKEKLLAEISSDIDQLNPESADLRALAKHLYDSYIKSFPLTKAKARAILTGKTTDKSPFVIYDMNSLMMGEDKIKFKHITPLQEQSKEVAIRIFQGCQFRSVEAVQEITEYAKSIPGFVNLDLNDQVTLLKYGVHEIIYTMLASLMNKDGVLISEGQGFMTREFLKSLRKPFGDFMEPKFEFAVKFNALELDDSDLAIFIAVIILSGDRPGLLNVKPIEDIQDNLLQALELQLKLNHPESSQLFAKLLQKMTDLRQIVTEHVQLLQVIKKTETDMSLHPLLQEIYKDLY
# Summary of the method: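 Gain-of-signal endpoint relative to DMSO, derived from reporter mRNA levels quantified by RT-PCR and capillary electrophoresis. Cells were HepG2 transiently expressing a chimeric NR-Gal4 construct with GAL4-UAS reporters, exposed to chemicals for 24 h.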
# [18] = target: Nuclear receptor subfamily 1 group I member 2 (Homo sapiens) (UniProt O75469); assay: ATG_PXR_TRANS: Attagene TRANS-FACTORIAL HepG2 Assay for human Pregnane X Receptor (PXR) (AID 2283008; active = hit-call score of the fitted dose curve at least 0.9, where 1 is the maximum)
# Chain of Nuclear receptor subfamily 1 group I member 2 (Homo sapiens) (O75469 whole entry, looked up, the tested form may be a part): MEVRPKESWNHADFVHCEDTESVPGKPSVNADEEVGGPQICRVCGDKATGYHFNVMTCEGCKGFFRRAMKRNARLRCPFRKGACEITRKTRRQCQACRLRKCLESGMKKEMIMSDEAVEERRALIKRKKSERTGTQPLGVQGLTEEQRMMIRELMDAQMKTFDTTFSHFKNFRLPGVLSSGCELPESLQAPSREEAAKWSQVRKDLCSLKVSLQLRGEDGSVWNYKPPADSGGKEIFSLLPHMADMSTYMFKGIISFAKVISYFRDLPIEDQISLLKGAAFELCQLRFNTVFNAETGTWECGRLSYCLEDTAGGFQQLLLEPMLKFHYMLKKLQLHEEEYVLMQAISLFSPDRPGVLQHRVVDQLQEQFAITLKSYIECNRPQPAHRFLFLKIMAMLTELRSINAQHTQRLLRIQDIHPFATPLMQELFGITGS
# Summary of the method: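 Multiplexed TRANS reporter panel in HepG2; this component tracks PXR-Gal4-driven reporter mRNA after 24 h dosing, measured by RT-PCR with capillary electrophoresis fluorescence, fitted against DMSO.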
# [19] = target: human Retinoic Acid Receptor gamma (RARg), RARG (gene 5916) (UniProt P13631); assay: ATG_RARg_TRANS: Attagene TRANS-FACTORIAL HepG2 Assay for human Retinoic Acid Receptor gamma (RARg) (AID 2283009; active = hit-call score of the fitted dose curve at least 0.9, where 1 is the maximum)
# Chain of human Retinoic Acid Receptor gamma (RARg), RARG (gene 5916) (P13631 whole entry, looked up, the tested form may be a part): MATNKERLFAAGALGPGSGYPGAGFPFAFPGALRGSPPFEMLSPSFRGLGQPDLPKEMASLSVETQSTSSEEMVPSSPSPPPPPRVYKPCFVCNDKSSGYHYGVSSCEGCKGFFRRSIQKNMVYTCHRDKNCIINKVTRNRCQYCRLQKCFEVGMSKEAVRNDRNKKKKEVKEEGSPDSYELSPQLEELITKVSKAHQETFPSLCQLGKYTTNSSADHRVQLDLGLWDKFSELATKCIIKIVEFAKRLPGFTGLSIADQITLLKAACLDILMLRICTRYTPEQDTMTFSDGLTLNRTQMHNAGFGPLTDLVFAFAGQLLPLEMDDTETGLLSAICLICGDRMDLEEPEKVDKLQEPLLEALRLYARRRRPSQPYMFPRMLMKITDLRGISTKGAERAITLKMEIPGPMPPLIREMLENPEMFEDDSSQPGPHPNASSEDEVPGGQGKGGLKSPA
# Summary of the method: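 Readout: reporter transcript levels via RT-PCR, 6-FAM primer-extension labelling, HpaI digestion and capillary electrophoresis. Cells: HepG2 carrying transfected RARg-GAL4 chimera plus UAS reporter set. Dosing 24 h; DMSO negative control.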
# [20] = ATG_NRF2_ARE_CIS: Attagene CIS-FACTORIAL HepG2 Assay for human Nuclear Factor Erythroid 2 Related Factor 2 (NFR2) response to Antioxidant Response Elements (ARE) (AID 2282992); conditions: HepG2 Attagene ARE/NRF2 reporter, transcription factor activity; actives raise or lower the signal
# Summary of the method: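 Using transiently transfected HepG2 cells exposed for 24 h, reporter mRNA levels were determined by RT-PCR with fluorescent primer extension and capillary electrophoresis, analysed for gain or loss of signal against DMSO.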
compound,measurement,setting,value
O=C(Cl)C(F)(F)C(F)(F)C(F)(F)C(=O)Cl,outcome,[1],inactive
same,outcome,[2],inactive
same,outcome,[3],inactive
same,outcome,[4],inactive
same,outcome,[5],inactive
same,outcome,[6],inactive
same,outcome,[7],inactive
same,outcome,[8],inactive
same,outcome,[9],inactive
same,outcome,[10],inactive
same,outcome,[11],inactive
same,outcome,[12],inactive
same,outcome,[13],inactive
same,outcome,[14],inactive
same,outcome,[15],inactive
same,outcome,[16],inactive
same,outcome,[17],inactive
same,outcome,[18],inactive
same,outcome,[19],inactive
FC(F)(F)C(F)(F)C(F)(F)C(F)(F)C(F)(F)C(F)(F)I,outcome,[1],inactive
same,outcome,[2],inactive
same,outcome,[3],inactive
same,outcome,[4],inactive
same,AC50,[20],107 µM (active)
same,outcome,[20],inactive
same,outcome,[5],inactive
same,outcome,[6],inactive
same,outcome,[7],inactive
same,outcome,[8],inactive
same,outcome,[9],inactive
same,outcome,[10],inactive
same,outcome,[11],inactive
same,outcome,[12],inactive
same,outcome,[13],inactive
same,outcome,[16],inactive
same,AC50,[17],88 µM (active) and 106 µM (active)
same,outcome,[18],inactive
CCCCOC(=O)c1ccccc1,outcome,[1],inactive
same,outcome,[2],inactive
same,outcome,[3],inactive
same,outcome,[4],inactive
same,outcome,[20],inactive
same,outcome,[5],inactive
same,outcome,[6],inactive
same,outcome,[7],inactive
same,outcome,[8],inactive
same,outcome,[9],inactive
same,outcome,[10],inactive
same,outcome,[12],inactive
same,outcome,[13],inactive
same,outcome,[16],inactive
same,outcome,[17],inactive
same,outcome,[18],inactive
CCc1ccc(O)c(C(C)(C)C)c1,outcome,[1],inactive
same,outcome,[2],inactive
same,AC50,[3],33.4 µM (active)
same,outcome,[4],inactive
same,outcome,[5],inactive
same,outcome,[6],inactive
same,AC50,[7],32.2 µM (active)
same,AC50,[8],39.3 µM (active)
same,AC50,[9],34.6 µM (active)
same,AC50,[10],39 µM (active)
same,outcome,[11],inactive
same,AC50,[13],31.5 µM (active)
same,AC50,[16],34.8 µM (active)
same,outcome,[17],inactive
same,AC50,[18],17.4 µM (active)
CC(C)CC(C)O (centres undefined),outcome,[1],inactive
same,outcome,[2],inactive
same,outcome,[3],inactive
same,outcome,[4],inactive
same,outcome,[20],inactive
same,outcome,[5],inactive
same,outcome,[7],inactive
same,outcome,[8],inactive
same,outcome,[9],inactive
same,outcome,[10],inactive
same,outcome,[13],inactive
same,outcome,[15],inactive
same,outcome,[16],inactive
O=C(O)CO,outcome,[1],inactive
same,outcome,[2],inactive
same,outcome,[3],inactive
same,outcome,[4],inactive
same,outcome,[5],inactive
same,outcome,[11],inactive
same,outcome,[12],inactive
same,outcome,[14],inactive
same,outcome,[15],inactive
same,outcome,[17],inactive
same,outcome,[18],inactive
CCN(CC)C(=S)SSC(=S)N(CC)CC,AC50,[1],175 µM (active)
same,AC50,[2],158 µM (active)
same,AC50,[3],83.7 µM (active)
same,AC50,[4],27.6 µM (active)
same,AC50,[20],184 µM (active)
same,AC50,[5],144 µM (active)
same,AC50,[6],137 µM (active)
same,AC50,[7],20 µM (active)
same,AC50,[8],20.6 µM (active)
same,AC50,[9],28.9 µM (active)
same,AC50,[10],32.3 µM (active)
same,outcome,[11],inactive
same,outcome,[12],inactive
same,AC50,[13],34.9 µM (active)
same,outcome,[17],inactive
same,AC50,[18],49.6 µM (active)
COc1cc(C(C)C)c2c(c1)S(=O)(=O)N(COc1cc(=O)n3cccc(OCCN4CCCCC4)c3n1)C2=O,outcome,[1],inactive
same,AC50,[2],3.64 µM (active)
same,AC50,[3],2.75 µM (active)
same,AC50,[4],10.3 µM (active)
same,AC50,[5],4.34 µM (active)
same,outcome,[7],inactive
same,AC50,[8],2.89 µM (active)
same,AC50,[9],5.38 µM (active)
same,AC50,[10],8.57 µM (active)
same,outcome,[11],inactive
same,outcome,[13],inactive
same,outcome,[14],inactive
same,AC50,[16],4.63 µM (active)
same,AC50,[17],2.75 µM (active)
same,AC50,[18],0.836 µM (active)
same,outcome,[19],inactive
